The results in this text go back to PubChem BioAssay (Tox21).

“And” between values parts separate entries of the source, which are not always exact repeats. Identical values can stand only once. Records with an inconclusive call do not appear. Where a structure was tested more than once in an assay, its records may differ in their call. The source made the active and inactive calls. Unless noted, calls follow the shape of the dose curve; as a rule, active = well fitted curve in the direction sought with a large enough effect in the repeat runs; inconclusive = weak or mixed curves; inactive = no such curve, though single readings can be large; an effect the other way counts as inactive or inconclusive.

A short description of test [1]: qHTS assay to identify aromatase inhibitors - cell viability counter screen (AID 743084).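 Also: cells stimulated with testosterone during compound exposure; nearly all actives have a fitted effect of over 55% in size.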 Also: potency is read from the fitted curve at half-maximal effect.
Test [2] has as its target Aryl hydrocarbon receptor (Homo sapiens) (UniProt P35869). The test is described as follows: qHTS assay to identify small molecule that activate the aryl hydrocarbon receptor (AhR) signaling pathway (AID 743085). Also: nearly all actives have a fitted effect of over 15% in size. Also: potency is read from the fitted curve at half-maximal effect.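 As to activation: HG2L7.5c1 human HepG2 liver cells with stably integrated DRE-driven firefly reporter; series mostly up to about 70 µM.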 Summed up: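 Luminescence read-out: ONE-Glo reagent, 30 min at room temperature, in HG2L7.5c1 HepG2 reporter cells treated 24 h at 37C. Viability was measured beforehand by CellTiter-Fluor fluorescence after 30 min at 37C.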
(In qHTS, concentration-response curves come from the screen itself.)

Test [3] is described as follows: qHTS assay to identify small molecule that activate the aryl hydrocarbon receptor (AhR) signaling pathway - cell viability counter screen (AID 743086).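 Also: HepG2 liver cells carrying the AhR DRE luciferase reporter; series mostly up to about 70 µM; nearly all actives have a fitted effect of over 45% in size.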 Summed up:
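Cytotoxicity counter screen: CellTiter-Fluor signal (30 min, 37 C) in 4000 HepG2 cells/well carrying the DRE-luciferase reporter, following 24 h compound exposure at 37 C.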

For test [4], the target named is Peroxisome proliferator-activated receptor gamma (Homo sapiens) (UniProt P37231). As to the kind of experiment: qHTS assay to identify small molecule agonists of the peroxisome proliferator-activated receptor gamma (PPARg) signaling pathway (AID 743094; active = well fitted activation curve with a large enough effect in the signal ratio in the repeat runs, not every such curve was filed as active; the % refers to the signal ratio; also: potency is read from the fitted curve at half-maximal effect). Summed up:
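Quantitative HTS agonist mode: stable HEK293H line with UAS-beta-lactamase reporter under PPARg control, 17 h compound exposure at 37C, fluorescence after 1 h FRET substrate loading at room temperature.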

The nature of test [5]: qHTS assay to identify small molecule antagonists of the peroxisome proliferator-activated receptor gamma (PPARg) signaling pathway - cell viability counter screen (AID 743194). Also: nearly all actives have a fitted effect of over 55% in size. Summed up: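 Viability was measured as CellTiter-Glo luminescence in GeneBLAzer PPARg UAS-bla HEK293H cells. These cells had been exposed 17 h at 37 C to compounds together with rosiglitazone at 50 nM final, with the beta-lactamase readout taken in the same wells.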

Test [6] in a line: qHTS assay for small molecule agonists of the antioxidant response element (ARE) signaling pathway (AID 743202; active = well fitted activation curve with a large enough effect in the signal ratio in the repeat runs, not every such curve was filed as active; the % refers to the signal ratio; also: potency is read from the fitted curve at half-maximal effect). Summed up:
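An ARE-responsive beta-lactamase gene stably integrated in HepG2 cells serves as reporter. After 5 h plating and 16 h compound incubation at 37 C, fluorescence of the B/G FRET substrate was measured.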

Test [7] is described as follows: qHTS assay for small molecule agonists of the antioxidant response element (ARE) signaling pathway - cell viability counter screen (AID 743203; calls by dose curve; also: nearly all actives have a fitted effect of over 55% in size). Summed up:
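Seeded at 2,000 cells/well, ARE-bla HepG2 cells were incubated 5 hrs before compound addition. After 16 hrs of treatment at 37C with 5% CO2, CellTiter-Glo reagent was added and luminescence read 30 min later.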

Test [8] is described as follows: qHTS assay for small molecule activators of the heat shock response signaling pathway - cell viability counter screen (AID 743209). Also: nearly all actives have a fitted effect of over 50% in size. Summed up:
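First, HSE-bla HeLa cells were seeded at 1500 cells/well and kept overnight at 37 C. Next, compounds were pinned in and incubated 5 h. After the FRET substrate step, CellTiter-Glo was added and luminescence read 30 min later.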

The nature of test [9]: qHTS assay for small molecule activators of the heat shock response signaling pathway (AID 743210; active = well fitted activation curve with a large enough effect in the signal ratio in the repeat runs, with a control signal flat, not every such curve was filed as active; the % refers to the signal ratio;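 also: HeLa cells with beta-lactamase reporter driven by heat shock elements; series mostly up to about 63 µM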). Summed up: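 In HSE-bla HeLa cells, 5 h compound incubation (37 C) precedes addition of LiveBLAzer B/G substrate; after 2.5 h at room temperature, fluorescence intensity indicates reporter induction.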
Test [10] is described as follows: qHTS assay to identify small molecule agonists of the peroxisome proliferator-activated receptor delta (PPARd) signaling pathway - cell viability counter screen (AID 743211). Also: nearly all actives have a fitted effect of over 55% in size. Summed up: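 Read-out: CellTiter-Glo luminescence, 30 min RT, measured in the same wells as the beta-lactamase reporter. Cells: GeneBLAzer PPAR delta UAS-bla HEK293H, 3000 cells/well, compound exposure 17 h at 37C.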

The nature of test [11]: qHTS assay to identify small molecule antagonists of the peroxisome proliferator-activated receptor delta (PPARd) signaling pathway - cell viability counter screen (AID 743213). Also: nearly all actives have a fitted effect of over 50% in size. Summed up: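 Agonist-stimulated (L165041, 300 nM final) HEK293H PPARd UAS-bla cells are exposed to compounds for 17 h at 37 C, and ATP-based luminescence (CellTiter-Glo) from the same wells reports cytotoxicity.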

For test [12], the target named is Bile acid receptor (Homo sapiens) (UniProt Q96RI1). The test is described as follows: qHTS assay to identify small molecule antagonists of the farnesoid-X-receptor (FXR) signaling pathway (AID 743217; active = well fitted inhibition curve with a large enough effect in the signal ratio in the repeat runs, not every such curve was filed as active; the % refers to the signal ratio). Summed up: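 Antagonist mode against 50 uM (final) chenodeoxycholic acid stimulation in FXR-bla HEK 293T cells, 16 h at 37 °C. Inhibition detected as reduced beta-lactamase activity via LiveBLAzer B/G FRET fluorescence after 2 h at room temperature.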

Test [13] in a line: qHTS assay to identify small molecule agonists of the farnesoid-X-receptor (FXR) signaling pathway - cell viability counter screen (AID 743218). Also: nearly all actives have a fitted effect of over 45% in size. Summed up:
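Cytotoxicity counter-screen run in parallel, same wells: FXR-UAS-bla HEK 293T cells dosed 16 h at 37 C, viability read by CellTiter-Glo luminescence after 30 min at room temperature.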

The target in test [14] is Bile acid receptor (Homo sapiens) (UniProt Q96RI1). The test is described as follows: qHTS assay to identify small molecule agonists of the farnesoid-X-receptor (FXR) signaling pathway (AID 743220; active = well fitted activation curve with a large enough effect in the signal ratio in the repeat runs, not every such curve was filed as active; the % refers to the signal ratio). Summed up:
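Beta-lactamase reporter under UAS control in GeneBLAzer FXR HEK 293T cells (5000/well) measured with LiveBLAzer FRET substrate after 2 h at room temperature. Compound exposure lasted 16 h at 37C.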

Test [15] is described as follows: qHTS assay to identify small molecule antagonists of the farnesoid-X-receptor (FXR) signaling pathway - cell viability counter screen (AID 743221; active = well fitted cell-killing curve with a large enough effect in the repeat runs, not every such curve was filed as active; also: nearly all actives have a fitted effect of over 50% in size). Summed up: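 HEK 293T FXR-bla cells, 5 h pre-incubation; compound + CDCA 50 uM final, 16 h, 37 C; beta-lactamase FRET read first, then CellTiter-Glo luminescence, 30 min RT.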
The target in test [16] is Vitamin D3 receptor (Homo sapiens) (UniProt P11473). The test is described as follows: qHTS assay to identify small molecule agonists of the vitamin D receptor (VDR) signaling pathway (AID 743222; calls by dose curve). Summed up: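 Quantitative HTS agonist-mode screen: compounds in DMSO were pin-transferred onto VDR-bla cells and incubated 16 h at 37C, 5% CO2. Reporter activity was detected with LiveBLAzer B/G FRET substrate after 2 h at room temperature.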

Test [17] has the same target. As to the kind of experiment: qHTS assay to identify small molecule antagonists of the vitamin D receptor (VDR) signaling pathway (AID 743223; active = well fitted inhibition curve with a large enough effect in the signal ratio in the repeat runs, not every such curve was filed as active; the % refers to the signal ratio). Summed up:
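Beta-lactamase reporter read-out: FRET substrate fluorescence after 2 h at room temperature, following 16 h exposure of VDR-bla cells to test compound plus 3 nM (final) 1alpha,25-dihydroxyvitamin D3 agonist at 37C.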

The target of test [18] is Peroxisome proliferator-activated receptor gamma (Homo sapiens) (UniProt P37231). The test is described as follows: qHTS assay to identify small molecule antagonists of the peroxisome proliferator-activated receptor gamma (PPARg) signaling pathway (AID 743191; calls by dose curve; also: nearly all actives have a fitted effect of over 30% in size; also: potency is read from the fitted curve at half-maximal effect). Summed up:
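Beta-lactamase reporter under UAS control in HEK293H PPARg-bla cells; compound treatment 17 h at 37C. Read-out: fluorescence intensity after 1 h room-temperature incubation with LiveBLAzer B/G FRET substrate.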

Test [19] concerns the target Peroxisome proliferator-activated receptor delta (Homo sapiens) (UniProt Q03181). As to the kind of experiment: qHTS assay to identify small molecule agonists of the peroxisome proliferator-activated receptor delta (PPARd) signaling pathway (AID 743212; calls by dose curve). Summed up: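 HEK293H UAS-bla reporter cells, human PPARd system; compounds delivered in DMSO after 5 h plating, then at 37 C. Beta-lactamase FRET read, 2 h RT substrate step.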

Test [20] has the same target. As to the kind of experiment: qHTS assay to identify small molecule antagonists of the peroxisome proliferator-activated receptor delta (PPARd) signaling pathway (AID 743215; active = well fitted inhibition curve with a large enough effect in the signal ratio in the repeat runs, not every such curve was filed as active; the % refers to the signal ratio; also: series mostly up to about 62 µM). Summed up: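 Inhibition of L165041-driven (300 nM final) PPARd signaling is scored in HEK293H UAS-bla cells. Exposure lasts 17 h at 37 C; beta-lactamase activity is then read by FRET substrate fluorescence after 2 h at room temperature.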

Sequence of Aryl hydrocarbon receptor (Homo sapiens) (P35869 whole entry, looked up): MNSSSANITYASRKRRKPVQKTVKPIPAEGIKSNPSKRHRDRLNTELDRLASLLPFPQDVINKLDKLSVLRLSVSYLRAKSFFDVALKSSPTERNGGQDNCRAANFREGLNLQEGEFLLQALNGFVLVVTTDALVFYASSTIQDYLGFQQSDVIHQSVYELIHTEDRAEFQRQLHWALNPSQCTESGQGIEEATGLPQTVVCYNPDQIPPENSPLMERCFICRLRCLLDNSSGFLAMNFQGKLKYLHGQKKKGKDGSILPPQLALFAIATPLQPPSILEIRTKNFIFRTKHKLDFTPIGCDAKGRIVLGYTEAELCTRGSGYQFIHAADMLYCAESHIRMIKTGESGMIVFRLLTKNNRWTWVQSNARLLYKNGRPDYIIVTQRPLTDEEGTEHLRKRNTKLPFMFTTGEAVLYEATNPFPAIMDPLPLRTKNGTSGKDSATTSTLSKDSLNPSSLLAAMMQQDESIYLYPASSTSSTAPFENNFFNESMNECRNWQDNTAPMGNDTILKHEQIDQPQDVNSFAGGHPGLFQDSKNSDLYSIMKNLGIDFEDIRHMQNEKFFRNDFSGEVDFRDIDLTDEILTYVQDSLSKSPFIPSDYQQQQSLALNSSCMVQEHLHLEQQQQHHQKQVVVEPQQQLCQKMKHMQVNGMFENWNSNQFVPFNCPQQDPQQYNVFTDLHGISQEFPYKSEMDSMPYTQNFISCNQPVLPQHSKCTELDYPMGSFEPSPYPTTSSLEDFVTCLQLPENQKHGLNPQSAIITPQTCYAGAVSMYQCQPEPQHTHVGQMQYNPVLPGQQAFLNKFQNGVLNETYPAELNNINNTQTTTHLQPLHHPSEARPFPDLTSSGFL
Sequence of Peroxisome proliferator-activated receptor gamma (Homo sapiens) (P37231 whole entry, looked up): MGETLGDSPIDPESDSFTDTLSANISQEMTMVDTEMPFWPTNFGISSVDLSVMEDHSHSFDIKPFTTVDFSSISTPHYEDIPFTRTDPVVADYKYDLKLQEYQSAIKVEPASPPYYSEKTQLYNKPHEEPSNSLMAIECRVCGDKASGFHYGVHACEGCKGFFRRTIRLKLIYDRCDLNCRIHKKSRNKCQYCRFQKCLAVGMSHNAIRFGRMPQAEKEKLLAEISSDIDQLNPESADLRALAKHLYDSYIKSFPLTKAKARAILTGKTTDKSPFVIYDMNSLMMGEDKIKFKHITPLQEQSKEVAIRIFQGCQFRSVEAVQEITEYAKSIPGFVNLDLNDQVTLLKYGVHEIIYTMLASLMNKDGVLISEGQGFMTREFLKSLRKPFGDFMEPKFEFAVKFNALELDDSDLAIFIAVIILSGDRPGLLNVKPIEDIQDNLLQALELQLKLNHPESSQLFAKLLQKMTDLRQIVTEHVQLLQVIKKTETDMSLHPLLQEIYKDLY
Sequence of Peroxisome proliferator-activated receptor delta (Homo sapiens) (Q03181 whole entry, looked up): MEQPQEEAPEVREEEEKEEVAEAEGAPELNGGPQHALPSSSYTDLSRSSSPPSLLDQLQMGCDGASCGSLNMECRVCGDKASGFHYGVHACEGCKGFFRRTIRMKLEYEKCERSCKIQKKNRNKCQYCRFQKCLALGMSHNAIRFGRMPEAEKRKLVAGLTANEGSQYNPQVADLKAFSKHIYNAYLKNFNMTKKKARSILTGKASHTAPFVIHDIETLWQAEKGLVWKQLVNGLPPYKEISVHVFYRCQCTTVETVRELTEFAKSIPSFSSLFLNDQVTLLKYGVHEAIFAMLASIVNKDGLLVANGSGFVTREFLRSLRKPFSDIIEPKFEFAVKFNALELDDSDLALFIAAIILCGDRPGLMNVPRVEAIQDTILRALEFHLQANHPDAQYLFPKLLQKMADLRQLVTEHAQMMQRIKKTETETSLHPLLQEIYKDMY
Sequence of Vitamin D3 receptor (Homo sapiens) (P11473 whole entry, looked up): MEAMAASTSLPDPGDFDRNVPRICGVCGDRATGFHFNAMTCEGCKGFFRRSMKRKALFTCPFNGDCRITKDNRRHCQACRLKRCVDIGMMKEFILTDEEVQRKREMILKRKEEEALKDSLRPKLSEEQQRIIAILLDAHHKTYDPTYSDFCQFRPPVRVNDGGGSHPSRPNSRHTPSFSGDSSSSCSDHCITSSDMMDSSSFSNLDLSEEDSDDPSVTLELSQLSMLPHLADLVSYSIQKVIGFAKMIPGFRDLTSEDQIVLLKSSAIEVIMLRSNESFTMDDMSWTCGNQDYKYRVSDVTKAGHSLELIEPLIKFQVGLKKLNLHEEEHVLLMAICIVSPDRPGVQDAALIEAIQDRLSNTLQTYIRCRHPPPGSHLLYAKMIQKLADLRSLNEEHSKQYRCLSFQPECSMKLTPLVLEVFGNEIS
Sequence of Bile acid receptor (Homo sapiens) (Q96RI1 whole entry, looked up): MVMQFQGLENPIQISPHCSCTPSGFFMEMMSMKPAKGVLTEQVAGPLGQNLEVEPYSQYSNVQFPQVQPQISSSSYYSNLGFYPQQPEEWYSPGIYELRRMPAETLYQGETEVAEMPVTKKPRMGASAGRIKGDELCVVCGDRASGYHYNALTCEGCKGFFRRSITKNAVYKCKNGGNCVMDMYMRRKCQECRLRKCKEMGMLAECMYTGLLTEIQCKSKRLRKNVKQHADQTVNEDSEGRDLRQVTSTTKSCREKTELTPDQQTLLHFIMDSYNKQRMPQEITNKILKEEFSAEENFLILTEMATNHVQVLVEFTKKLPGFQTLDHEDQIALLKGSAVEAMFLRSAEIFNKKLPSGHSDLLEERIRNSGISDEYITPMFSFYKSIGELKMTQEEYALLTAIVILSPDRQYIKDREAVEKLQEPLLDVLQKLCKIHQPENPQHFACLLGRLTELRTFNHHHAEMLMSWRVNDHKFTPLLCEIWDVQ

Consider `CC(=O)/C=C/C1=C(C)CCCC1(C)C`, for which the Potency result in test [1], in test [2], in test [3], in [4], in [5] and in [6] was “inactive” in each case. Moreover, the Potency result in test [7], in test [10], in test [11], in [12], in test [13] and in test [17] was “inactive” throughout. Further, the molecule was classed as inactive in [8], in test [9], in test [14], in test [15] and in test [16].

`O=C(O)Cc1cccc2ccccc12`: the Potency result in test [1], in test [2], in test [3], in [18], in test [5] and in test [6] was “inactive” each time. For the same molecule, the Potency entry in test [7], in test [10], in test [11], in test [12] and in test [17] was “inactive” each time. Besides, in test [4], the Potency was 27.5 µM (active). The molecule was called inactive in test [8], in test [9], in test [19], in test [20], in [14] and in test [15]. For the same molecule, the molecule was called inactive in test [16].

For the molecule `N[C@@H](Cc1c[nH]c2ccc(O)cc12)C(=O)O`, the Potency result in test [1], in test [3], in [4], in test [18], in test [5] and in test [6] was “inactive” throughout. For the same molecule, the Potency result in test [7], in test [10], in test [11] and in test [17] was “inactive” in each case. Moreover, the Potency in test [2] is 9.44 µM (active) and 5.29 µM (active). Also, the call in test [8], in [9], in test [19], in test [20], in test [15] and in test [16] was inactive.

Turning to `C#C[C@]1(O)CC[C@H]2[C@@H]3CCc4cc(O)ccc4[C@H]3CC[C@@]21C`, the Potency result in test [1] was “inactive and 48.2 µM (active)”. The Potency result in test [2], in test [3], in [4], in test [5], in test [6] and in test [7] was “inactive” in each case. For the same molecule, the Potency entry in [10] and in test [11] was “inactive” each time. Moreover, the molecule was classed as inactive in test [8], in [9], in test [19], in test [20] and in test [15].

As for `CC(=O)CCC(C)C`, the Potency result in test [1], in test [2], in test [3], in test [4], in test [5] and in [7] was “inactive” in each case. Further, the Potency entry in test [10], in test [11] and in test [12] was “inactive” throughout. In addition, the Potency in [6] is 61.1 µM (active). Further, the outcome in test [8], in [9], in test [19], in [20], in test [14] and in test [15] was inactive.

In the case of `COC1=CC(=O)C[C@@H](C)[C@]12Oc1c(Cl)c(OC)cc(OC)c1C2=O`, the Potency entry in [1], in [2], in test [3], in test [5], in test [7] and in test [10] was “inactive” throughout. In addition, the Potency entry in test [11], in test [12] and in test [13] was “inactive” each time. Further, the Potency entry in test [4] is “inactive and 48.5 µM (active)”; in [18], 19.5 µM (active). Also, the result in test [8], in test [9], in [19], in [14], in [15] and in [16] was inactive.

Take `O=C(O)CCCCC1CCSS1` (configuration not stated): the Potency entry in [1], in [2], in test [3], in test [4], in [18] and in test [5] was “inactive” each time. In addition, the Potency entry in test [7], in test [10], in [11], in test [13] and in test [17] was “inactive” each time. The call in test [8], in test [9], in test [19], in test [20], in test [15] and in test [16] was inactive.
